Assay outcomes (PubChem)
The entries come from a sample that favours hits as a whole.
LDHA block = qHTS assay for inhibitors of human lactate dehydrogenase; L-lactate dehydrogenase A chain (Homo sapiens), P00338; purified LDHA, NADH/diaphorase-resazurin fluorescence; hits give low values; activity change, % (values are at about 110 or 230 µM); 0.15% of 480,000 active; AID 1347041, 2019; in the data active = activity change below about -30%; inconclusive = mostly about -25% to -30%;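 note: plate controls were DMSO wells for no effect and wells without enzyme for full effect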
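Human LDH5 (2 nM) was incubated with 0.06 mM NADH and 0.2 mM pyruvate for 5 min at room temperature in Tris pH 7.4. Remaining NADH was coupled through diaphorase/resazurin, and resorufin fluorescence was read at 0 and 20 min.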
ClpP mod = qHTS Assay for Activators of ClpP; ATP-dependent Clp protease proteolytic subunit (Bacillus subtilis (strain 168)), P80244; purified B. subtilis ClpP, FRET peptide cleavage, 20 min; Potency, µM (top dose mostly 57.5 µM), for inactives: at the highest dose activity change, negative = active; 1.9% of 340,000 active; active = well fitted falling curve with a large enough effect; inconclusive = small, poorly fitted or top-dose-only effect; inactive = no such curve, though single readings can be large or run the other way; note: potency is the fitted concentration of half-maximal effect; the source files actives as falling curves though it sought activators and does not explain the sign; nearly all actives have a fitted effect of over 65% in size
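Purified B. subtilis ClpP, 10 microg/mL final in Tris/HCl pH8 with KCl, BSA, glycerol and Tween-20, cleaved an Abz/nitrotyrosine-quenched decapeptide. Fluorescence (ex 320, em 430) was read at 0 and 20 min at room temperature. Delta was normalized to 5.8 microM ADEP and DMSO/no-enzyme controls.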
ASM inhibitor = Inhibitors of Secretory Acid Sphingomyelinase (S-ASM): qHTS | 0.006% of 340,000 active | AID 504937, 2011 | placental ASM, HMU-PC fluorogenic substrate, 60 min | Potency, µM (titrated, usually from 57.5 µM), inactives show at the highest dose activity change, negative = inhibition, hits mostly inhibitors | Sphingomyelin phosphodiesterase (Homo sapiens), P17405; note: potency is the fitted concentration of half-maximal effect
Target sequence (P17405 47-631 limits assumed): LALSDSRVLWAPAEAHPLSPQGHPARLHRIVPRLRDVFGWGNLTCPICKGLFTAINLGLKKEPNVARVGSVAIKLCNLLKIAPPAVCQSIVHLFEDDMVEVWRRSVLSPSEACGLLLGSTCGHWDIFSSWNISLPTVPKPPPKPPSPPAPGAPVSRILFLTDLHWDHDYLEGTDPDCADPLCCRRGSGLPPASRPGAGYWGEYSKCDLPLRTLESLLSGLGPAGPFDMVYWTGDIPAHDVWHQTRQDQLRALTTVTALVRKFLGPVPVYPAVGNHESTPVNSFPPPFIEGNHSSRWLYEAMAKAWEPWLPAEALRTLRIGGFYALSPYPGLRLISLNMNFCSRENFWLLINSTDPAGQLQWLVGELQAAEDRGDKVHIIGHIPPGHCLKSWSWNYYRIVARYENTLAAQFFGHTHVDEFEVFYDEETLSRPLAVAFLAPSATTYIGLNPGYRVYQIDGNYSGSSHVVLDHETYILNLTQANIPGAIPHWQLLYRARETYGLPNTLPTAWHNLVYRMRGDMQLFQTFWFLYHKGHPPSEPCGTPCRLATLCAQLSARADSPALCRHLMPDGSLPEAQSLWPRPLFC
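Fluorescence read-out (Ex 386 nm, Em 447 nm) after stopping the reaction at pH 10. Enzyme: ASM from human placenta; substrate HMU-PC0, 9 uM final; 60 min, 37 °C. Compound preincubation 10 min, ambient temperature.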
RGS4 inhibitor = Inhibitors of Regulator of G Protein Signaling (RGS) 4: qHTS; Potency, µM (highest dose often 114 µM), inactives show at the highest dose activity change, negative = inhibition, actives largely listed as inhibitors; Transcreener GDP fluorescence polarization, RGS4-accelerated GTP hydrolysis; Regulator of G-protein signaling 4 (Homo sapiens), P49798; 0.039% of 390,000 active; AID 504845, 2011; note: potency is the fitted concentration of half-maximal effect; % is set by controls: 0 for no effect and ±100 for the full control effect; nearly all actives have a fitted effect of over 75% in size
Target sequence (P49798 whole entry, looked up): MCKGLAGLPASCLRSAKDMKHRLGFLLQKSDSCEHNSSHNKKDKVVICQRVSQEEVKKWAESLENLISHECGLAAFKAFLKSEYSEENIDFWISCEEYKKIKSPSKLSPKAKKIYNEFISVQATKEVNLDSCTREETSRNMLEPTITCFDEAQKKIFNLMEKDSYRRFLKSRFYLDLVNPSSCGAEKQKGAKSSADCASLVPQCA
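MLSMR compounds (23 nl, pin-transferred) preincubated 10 min at room temperature with a 500nM (2x) first reagent, then RGS4 at 900nM (2x) plus Transcreener GDP mix added; fluorescence polarization (620/688 nm) read before and after 90 min at 30 °C.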
Mito fusion act = qHTS Assay for Small Molecule Inhibitors of Mitochondrial Division or Activators of Mitochondrial Fusion; AID 485298, 2010; 0.23% of 320,000 active; S. cerevisiae fusion-defective mutant growth rescue, CellTiterGlo 48 h; Potency, µM (top dose mostly 46.1 µM), for inactives: at the top dose growth rescue (activation), usual class: activators; note: potency is the fitted concentration of half-maximal effect; % of control where 0% means no effect; nearly all actives have a fitted effect of over 45% in size
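Growth-rescue viability read-out: after 48 h at the non-permissive 37C in glycerol/ethanol YPEG, yeast mitochondrial fusion mutants are measured by CellTiterGlo luminescence; compounds (23 nl pinned per well) restoring growth score as division inhibitors or fusion activators.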
IDH1 R132H inh = qHTS for Inhibitors of mutant isocitrate dehydrogenase 1 (IDH1): qHTS. IDH1-R132H enzyme, NADPH consumption, diaphorase/resazurin fluorescence. Potency, µM (titrated, usually from 76.6 µM), for the others: at the highest dose activity change, negative = inhibition, hits mostly inhibitors. 0.093% of 390,000 active; note: potency is the fitted concentration of half-maximal effect; % is set by controls: 0 for no effect and ±100 for the full control effect; nearly all actives have a fitted effect of over 65% in size
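IDH1-R132H (0.5 ug/mL dispensed) in pH 7.5 Tris buffer was preincubated 30 min with compound, then given a substrate mix of 0.016 mM NADPH and 2 mM alpha-KG for 80 min at room temperature; remaining NADPH was read by diaphorase/resazurin fluorescence.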
* hit, by the source's call; i = inactive; u = inconclusive; x = not tested or not shown; ! = not confirmed by another sample; [ ] = dose if it differs, or a comment. Unless noted, calls come from the whole dose curve; as a rule, active = well fitted curve in the direction sought with a large enough effect; inconclusive = small, poorly fitted or top-dose-only effect, or another doubt; inactive = no such curve, though single readings can be large; an effect the other way counts as inactive or inconclusive.

SMILES | LDHA block | ClpP mod | ASM inhibitor | RGS4 inhibitor | Mito fusion act | IDH1 R132H inh
COCCn1cc(C(=O)NCCCN2CCC(C)CC2)c2c3ccccc3n(C)c2c1=O | 7 | 32µM* | 7% | -11% | -1% | 5%
COc1cc2[nH]c(=O)n(CCCCCC(=O)NCCCN3CCOCC3)c(=O)c2cc1OC | -3 | 22µM* | 2% | -9% | -6% | -2%
O=C(COc1ccccc1Cl)Nc1ccc2[nH]c(=O)[nH]c2c1 | -5 | 16µM* | -3% | 0% | -6% | 1%
C=CCNC(=O)NC(=O)CN1CCN(c2oc(C3CC3)nc2C#N)CC1 | 2 | x | x | x | x | x
CCn1c(=O)c2ccccc2n(Cc2cccc([N+](=O)[O-])c2)c1=O | -35* | x | -1% | 19% | 4% | -8%
COc1c(-c2ccc(O)c(O)c2)oc2cc(O)cc(O)c2c1=O | 13 | -2% | -8% | -6% | 0.63µM* | -7%
COc1ccccc1-c1nnc2sc(-c3ccc(N(C)C)cc3)nn12 | 14 | 25µM* | i | -35% | u | 2%
CCOC(=O)c1cc(-c2cccc(C(F)(F)F)c2)nc2nc(SC)[nH]c(=O)c12 | -4 | 0% | 29% | -4% | 14% | 3%
CCOc1ccc(CN2CCCC2c2cccc(C)c2)cc1 (stereo not given) | -2 | x | x | x | x | x
CC(c1cccc(C(F)(F)F)c1)N(Cc1nc2ccccc2o1)C1CC1 (stereo not given) | 11 | x | x | x | x | x
CN1C(=O)C2(N=c3ccccc3=N2)c2ccccc21 | -5 | 13µM* | -5% | 14% | 4% | 0%
Cc1ccc(Nc2c(-c3ccco3)nc3ccccn23)cc1 | -3 | 25µM* | 292% | -26% | 13% | 0%
CC(C)C(=O)Nc1cccc(NC(=O)C2(c3ccccc3)CCCC2)c1 | -8 | x | x | x | x | x
CN(C)C(=O)c1cn(-c2ccccc2)nc1-c1cc2ccccc2oc1=O | -7 | x | 93% | 6% | 6% | -8%
Cc1ccc(S(=O)(=O)C(C#N)c2nc3ccccc3nc2N2CCN(C)CC2)cc1 (stereo not given) | 5 | -2% | -1% | -14% | -1% | 5%
CC(Oc1ccccc1)c1ccnc2nc(/N=C/N(C)C)nn12 (stereo not given) | -6 | 28µM* | 21% | -8% | 1% | 1%
c1ccc2c(c1)[nH]c1c(N3CCC4(CC3)OCCO4)ncnc12 | -16 | 28µM* | 5% | 14% | -2% | 2%
COC(=O)C1=CN(C(C)C)C=C(C(=O)OC)C1c1cc(Br)c(OC)c(OC)c1 | 0 | 6.3µM* | i | -9% | 24% | 4%
COc1ccc(-n2c(C)cc(C(=O)CSc3ccc(NC(C)=O)cc3)c2C)cc1 | 0 | -5% | -9% | -6% | 16µM* | 11%
CCN(CC)c1nn2c(=O)c(C(=O)NCCc3ccc(C)cc3)cnc2s1 | -6 | 16µM* | x | -9% | x | 8%
Cc1sc(NC(=O)c2ccco2)c(C(Nc2ccccn2)c2ccccc2)c1C (stereo not given) | -4 | -6% | -4% | -13% | u | -7%
COCCCN1C(=O)C(=O)/C(=C(/O)c2ccc3c(c2)OCCO3)C1c1ccc(C(=O)OC)cc1 (stereo not given) | -2 | 32µM* | -2% | 8% | -1% | -2%
COc1c(C)cc(Br)cc1C(=O)Nc1ccccc1N1CCN(C(=O)c2ccccc2)CC1 | -8 | 18µM* | -2% | 4% | 3% | 0%
COc1cccc2[nH]c3c(N4CCC5(CC4)OCCO5)ncnc3c12 | 2 | 4% | 2% | 16% | -5% | -2%
O=C(O)CCc1nn2c3ccccc3nc2n(CCN2CCCCC2)c1=O | -2 | 18µM* | 0% | 15% | 0% | 0%
SMILES | LDHA block | ClpP mod | ASM inhibitor | RGS4 inhibitor | Mito fusion act | IDH1 R132H inh
COC(=O)c1c(C)oc2ccc(N(C(=O)c3ccncc3)S(=O)(=O)c3ccc(OC)cc3)cc12 | -1 | -3% | x | 12% | x | -12%
CC(C)(C)c1nnc(Nc2cc(Cl)ccc2Cl)[nH]c1=O | -13 | x | x | x | x | x
CCOC(=O)c1c(-c2ccc(-c3ccccc3)cc2)csc1NC(=O)c1cccc(N2C(=O)CCC2=O)c1 | 0 | 16µM* | -5% | -11% | 0% | 3%
Cc1ccc2c(c1)C(C)CC(C)(C)N2C(=O)NC1CCCCC1 (stereo not given) | 4 | 2% | -2% | -1% | 4% | -1%
COc1ccc(OC)c(-n2cnc3cc(C(=O)NC4CC4)ccc3c2=O)c1 | 12 | x | x | x | x | x
CCCc1ccc(-c2cc(C(=O)NCCc3ccc(S(N)(=O)=O)cc3)c3ccccc3n2)cc1 | -15 | 32µM* | 1% | -7% | -2% | 0%
COc1ccc(-c2ccc(=O)n(CC(=O)NCc3ccco3)n2)cc1 | 4 | 25µM* | -5% | -46% | -3% | 4%
O=C(CSc1nnc(CCCN2C(=O)c3cccc4cccc(c34)C2=O)n1-c1ccccc1)N1CCN(CCO)CC1 | -3 | 14µM* | 0% | -36% | -3% | 6%
O=C1CCCC2=C1C(c1ccc(Br)cc1)c1c([nH]c(=S)[nH]c1=O)N2 (stereo not given) | -13 | -3% | 10% | u | 10% | 2%
O=C(CC1(O)C(=O)N(Cc2ccc3c(c2)OCO3)c2ccccc21)c1ccccc1 (stereo not given) | -4 | -1% | -3% | 4% | 3% | 2%
O=C(Nc1cc2nn(-c3ccccc3)nc2cc1Cl)c1ccco1 | 1 | -17% | 4% | -45% | -4% | 12%
COc1ccc(CCN2C(=O)C3C4C=CC(C3C2=O)C2C(=O)N(CCc3ccc(OC)c(OC)c3)C(=O)C42)cc1OC (stereo not given) | -2 | 1.8µM* | 0% | 14% | 1% | 0%
CC1=CC(C)(C)N(C(=O)CN2C(=O)CCC2=O)c2ccc(C)cc21 | -6 | x | 0% | -13% | -2% | 6%
N#Cc1c(N2CCN(C(=O)c3ccccc3Cl)CC2)nc(-c2ccccc2)c2c1CCCC2 | 4 | 5% | 131% | -29% | 6% | 8%
CNC(=O)c1cc2cc(OC)ccc2oc1=O | -4 | 28µM* | 272% | -23% | 0% | 1%
Cc1nc(C)c(CC(=O)Nc2nnc(C)s2)c(=O)[nH]1 | 6 | x | x | x | x | x
Cc1cc(C)n(-c2nc3c(c(=O)n(Cc4ccc(F)cc4)c(=O)n3C)n2CCC(C)C)n1 | -10 | x | x | x | x | x
CCOc1ccc(S(=O)(=O)[C@H]2CS(=O)(=O)C[C@@H]2N2CCC(C(=O)OC)CC2)cc1 | -3 | x | x | x | x | x
O=C(/C=C/c1cccs1)Nc1nccs1 | -11 | 2% | 17% | 12% | -1% | 0%
O=C(NC1C2CC3CC(C2)CC1C3)c1ccc2c(c1)OCO2 (stereo not given) | -7 | 20µM* | 0% | 15% | 6% | 0%
CCOC(=O)c1cnn(-c2nc(-c3ccccc3F)cs2)c1C(F)(F)F | 1 | 35µM* | 1% | -9% | -6% | 7%
